Records with an inconclusive call do not appear. The source made the active and inactive calls. Unless noted, calls follow the shape of the dose curve; as a rule, active = well fitted curve in the direction sought with a large enough effect in the repeat runs; inconclusive = weak or mixed curves; inactive = no such curve, though single readings can be large; an effect the other way counts as inactive or inconclusive.
Key:
[1] = qHTS assay to identify small molecule agonists of the estrogen receptor alpha (ER-alpha) signaling pathway in the presence of an antagonist - cell viability counter screen (AID 1259386); conditions: VM7Luc4E2 viability, CellTiter-Fluor fluorescence, 22 h; series mostly up to 92.4 µM;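 also: cells exposed to compounds for 22 h at 37 °C before the viability read; nearly all actives have a fitted effect of over 30% in size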
Method in brief: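 Fluorescent CellTiter-Fluor viability signal from VM7Luc4E2 cells, with the reagent added during the final hour of a 22hr compound exposure at 37C in the presence of 10.0nM ICI-182,780.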

[2] = target: Progesterone receptor (Homo sapiens) (UniProt P06401); assay: qHTS assay to identify small molecule agonists of the progesterone receptor (PR) signaling pathway (AID 1346784; calls by dose curve; also: nearly all actives have a fitted effect of over 30% in size); conditions: PR-UAS-bla HEK293T, beta-lactamase FRET ratio, 16 h; series mostly up to 92.4 µM
Method in brief: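 Agonist qHTS: compounds pinned onto 3,000 PR-UAS-bla HEK 293T cells per well in charcoal-stripped serum medium, 16hr at 37C, then beta-lactamase activity measured by LiveBLAzer FRET fluorescence after 2 hours at room temperature.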

[3] = target: Progesterone receptor (Homo sapiens) (UniProt P06401); assay: qHTS assay to identify small molecule antagonists of the progesterone receptor (PR) signaling pathway (AID 1346795; active = well fitted inhibition curve with a large enough effect in the signal ratio in the repeat runs, not every such curve was filed as active; the % refers to the signal ratio); conditions: PR-UAS-bla HEK293T, beta-lactamase FRET ratio, 16 h; series mostly up to 92.4 µM
Method in brief: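 Antagonist mode with agonist R5020 at 1 nM final and 16 hr incubation at 37C. Reporter was beta-lactamase driven by UAS in HEK293T (PR-UAS-bla), 2% charcoal-stripped serum; signal from LiveBLAzer FRET substrate, 2 hr at room temperature.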

[4] = qHTS assay to identify small molecule antagonists of the progesterone receptor (PR) signaling pathway - cell viability counter screen (AID 1346798); conditions: PR-UAS-bla HEK293T viability, CellTiter-Glo luminescence, 16 h; series mostly up to 92.4 µM; also: nearly all actives have a fitted effect of over 50% in size
Method in brief: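 Cytotoxicity read as CellTiter-Glo luminescence (30 min, room temperature) in the same wells as the beta-lactamase readout. HEK293T PR-UAS-bla cells in charcoal-stripped 2% FBS received compound and R5020, then 16 h at 37C, 5% CO2.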

[5] = qHTS assay to identify small molecule agonists of the progesterone receptor (PR) signaling pathway - cell viability counter screen (AID 1346799; calls by dose curve; also: nearly all actives have a fitted effect of over 45% in size); conditions: PR-UAS-bla HEK293T viability, CellTiter-Glo luminescence, 16 h; series mostly up to 92.4 µM
Method in brief: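 Cytotoxicity measured by CellTiter-Glo luminescence (30 min, RT) in the same wells as the PR beta-lactamase agonist read. Those HEK293T cells had 16 h compound treatment at 37 C in 2% charcoal-stripped FBS medium.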

[6] = qHTS assay to identify small molecule antagonists of the TGF-beta/Smad signaling pathway - cell viability counter screen (AID 1346824); conditions: SBE-bla HEK293T viability, CellTiter-Glo luminescence; series mostly up to 76.8 µM; also: nearly all actives have a fitted effect of over 50% in size
Method in brief: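 Cytotoxicity counter-screen run in the same wells as the beta-lactamase Smad reporter read: CellTiter-Glo luminescence after 30 min at room temperature. HEK 293T SBE-bla cells had 5 hr compound exposure at 37 C with TGF-beta1 (0.25 ng/mL stock).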

[7] = qHTS assay to identify small molecule agonists of the TGF-beta/Smad signaling pathway - cell viability counter screen (AID 1346829); conditions: SBE-bla HEK293T viability, CellTiter-Glo luminescence, 5 h; series mostly up to 76.8 µM; also: top concentration of the series differs between compounds; nearly all actives have a fitted effect of over 45% in size
Method in brief: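 Here the cytotoxicity of library compounds is measured in SBE-bla HEK 293T cells treated for 5 hr, using CellTiter-Glo added to wells already read for the beta-lactamase reporter.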

[8] = qHTS assay to identify small molecule agonists of the TGF-beta/Smad signaling pathway (AID 1346859; active = well fitted activation curve with a large enough effect in the signal ratio in the repeat runs, not every such curve was filed as active; the % refers to the signal ratio); conditions: SBE-bla HEK293T, TGF-beta/Smad beta-lactamase reporter, 5 h; series mostly up to 76.8 µM
Method in brief: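 Fluorescence (ex 405 nm; em 460 and 530 nm) was read 2 h after LiveBLAzer FRET substrate at RT. The preceding compound treatment of overnight-plated SBE-bla HEK293T cells lasted 5 h at 37 C.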

[9] = target: Thyrotropin-releasing hormone receptor (Homo sapiens) (UniProt P34981); assay: qHTS assay to identify small molecule antagonists of the thyrotropin-releasing hormone receptor (TRHR) signaling pathway (AID 1346877; active = well fitted inhibition curve with a large enough effect in the repeat runs, not every such curve was filed as active); conditions: TRHR-HEK293, TRH-induced calcium fluorescence, antagonist mode; series mostly up to 51.3 µM
Method in brief: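 In this cell-based calcium flux format, HEK293 cells expressing TRHR received test compound for 5 min before the agonist TRH (1 nM final). Dye loading lasted 2 h at 37 °C.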

[10] = target: Thyrotropin-releasing hormone receptor (Homo sapiens) (UniProt P34981); assay: qHTS assay to identify small molecule agonists of the thyrotropin-releasing hormone receptor (TRHR) signaling pathway (AID 1346891; calls by dose curve); conditions: TRHR-HEK293 calcium fluorescence, agonist mode; series mostly up to 57.6 µM
Method in brief: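 Agonist-mode intracellular calcium readout: kinetic fluorescence over 3 min at 1 s intervals after compound addition to TRHR-HEK293 cells (18 h seeded, 2 h dye-loaded at 37 C). Fifteen concentrations, triplicates.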
% is scaled to controls: 0 for no effect and ±100 for the full control effect.

Sequence of Progesterone receptor (Homo sapiens) (P06401 whole entry, looked up): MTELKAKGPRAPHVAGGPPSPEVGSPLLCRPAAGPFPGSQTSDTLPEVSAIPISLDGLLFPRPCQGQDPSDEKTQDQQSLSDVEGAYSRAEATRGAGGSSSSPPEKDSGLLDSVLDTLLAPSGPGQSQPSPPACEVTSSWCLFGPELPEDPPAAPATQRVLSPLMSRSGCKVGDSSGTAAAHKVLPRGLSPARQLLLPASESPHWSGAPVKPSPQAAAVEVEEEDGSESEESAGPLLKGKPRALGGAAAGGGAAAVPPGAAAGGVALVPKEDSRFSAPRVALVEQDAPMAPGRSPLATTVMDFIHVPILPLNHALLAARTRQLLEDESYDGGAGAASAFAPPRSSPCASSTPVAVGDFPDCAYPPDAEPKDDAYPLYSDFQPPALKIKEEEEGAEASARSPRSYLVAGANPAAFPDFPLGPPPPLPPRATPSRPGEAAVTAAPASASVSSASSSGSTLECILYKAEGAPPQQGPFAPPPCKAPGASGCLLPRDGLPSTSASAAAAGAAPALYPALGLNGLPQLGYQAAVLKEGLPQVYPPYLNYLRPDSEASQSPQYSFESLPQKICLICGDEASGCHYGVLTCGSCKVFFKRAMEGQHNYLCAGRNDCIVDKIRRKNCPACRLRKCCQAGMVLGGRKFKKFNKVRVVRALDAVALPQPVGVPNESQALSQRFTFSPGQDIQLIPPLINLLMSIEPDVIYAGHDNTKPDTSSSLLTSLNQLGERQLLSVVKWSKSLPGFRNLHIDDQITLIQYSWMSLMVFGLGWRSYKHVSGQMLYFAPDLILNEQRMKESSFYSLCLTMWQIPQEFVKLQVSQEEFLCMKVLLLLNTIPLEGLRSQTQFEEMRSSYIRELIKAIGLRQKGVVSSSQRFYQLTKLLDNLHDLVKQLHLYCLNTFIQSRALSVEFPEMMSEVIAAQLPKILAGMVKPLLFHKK
Sequence of Thyrotropin-releasing hormone receptor (Homo sapiens) (P34981 whole entry, looked up): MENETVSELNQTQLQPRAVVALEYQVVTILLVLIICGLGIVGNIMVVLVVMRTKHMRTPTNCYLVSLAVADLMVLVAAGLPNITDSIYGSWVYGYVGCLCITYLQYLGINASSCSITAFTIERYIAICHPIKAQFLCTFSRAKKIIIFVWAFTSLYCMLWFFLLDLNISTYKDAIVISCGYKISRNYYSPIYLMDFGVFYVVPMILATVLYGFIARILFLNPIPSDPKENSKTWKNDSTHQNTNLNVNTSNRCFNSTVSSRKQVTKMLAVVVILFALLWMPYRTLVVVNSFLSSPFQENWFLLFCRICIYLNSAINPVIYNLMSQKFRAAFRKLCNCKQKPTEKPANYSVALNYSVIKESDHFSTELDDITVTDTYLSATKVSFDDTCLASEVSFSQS

Nc1ncnc(Nc2ccccc2)n1
inactive: Potency [1] | Potency [2] | Potency [3] | Potency [4] | Potency [5] | outcome [6] | outcome [7] | outcome [8] | outcome [9] | outcome [10]

O=C(O)Cc1cn(-c2ccccc2)nc1-c1ccc(Cl)cc1
inactive: Potency [1] | Potency [2] | Potency [3] | Potency [4] | Potency [5] | outcome [6] | outcome [7] | outcome [9] | outcome [10]

Cc1cc(NC(=O)C2=C(O)c3ccccc3S(=O)(=O)N2C)no1
inactive: Potency [1] | Potency [2] | Potency [3] | Potency [4] | Potency [5] | outcome [6] | outcome [7] | outcome [8] | outcome [9] | outcome [10]

O=C(CCNNC(=O)c1ccncc1)NCc1ccccc1
inactive: Potency [1] | Potency [2] | Potency [3] | Potency [4] | Potency [5] | outcome [6] | outcome [7] | outcome [8] | outcome [9] | outcome [10]

CCCCCCN
inactive: Potency [1] | Potency [2] | Potency [3] | Potency [4] | Potency [5] | outcome [6] | outcome [7] | outcome [8] | outcome [9] | outcome [10]

O=C(NCCc1c[nH]c2ccccc12)c1cccnc1
inactive: Potency [1] | Potency [2] | Potency [3] | Potency [4] | Potency [5] | outcome [6] | outcome [7] | outcome [8] | outcome [9] | outcome [10]

CC(=O)CCCCn1c(=O)c2c(ncn2C)n(C)c1=O
inactive: Potency [1] | Potency [2] | Potency [3] | Potency [4] | Potency [5] | outcome [6] | outcome [7] | outcome [8] | outcome [9] | outcome [10]

CC(C)(C)c1n[nH]c(=S)n(N)c1=O
inactive: Potency [1] | Potency [2] | Potency [3] | Potency [4] | Potency [5] | outcome [6] | outcome [7] | outcome [8] | outcome [9] | outcome [10]

CNS(=O)(=O)CCc1ccc2[nH]cc(C3CCN(C)CC3)c2c1
inactive: Potency [1] | Potency [2] | Potency [3] | Potency [4] | Potency [5] | outcome [6] | outcome [7] | outcome [8] | outcome [9] | outcome [10]

O=C1O[C@@H]2[C@@H](O)[C@H](O)O[C@@H]2[C@H]1O
inactive: Potency [1] | Potency [2] | Potency [3] | Potency [4] | Potency [5] | outcome [6] | outcome [7] | outcome [8] | outcome [9] | outcome [10]

O=C(O)c1cc(Br)c(O)c(Br)c1
inactive: Potency [1] | Potency [2] | Potency [3] | Potency [4] | Potency [5] | outcome [6] | outcome [7] | outcome [8] | outcome [9] | outcome [10]

C[C@@H](O)[C@H]1C(=O)N2C(C(=O)O)=C(SCCN=CN)C[C@H]12
inactive: Potency [1] | Potency [2] | Potency [3] | Potency [4] | Potency [5] | outcome [6] | outcome [7] | outcome [8] | outcome [9] | outcome [10]

Cc1ccsc1/C=C/C1=NCCCN1C
inactive: Potency [1] | Potency [2] | Potency [3] | Potency [4] | Potency [5] | outcome [6] | outcome [7] | outcome [8] | outcome [9] | outcome [10]

CCCCCCCCCCCCCC
inactive: Potency [1] | Potency [2] | Potency [3] | Potency [4] | Potency [5] | outcome [6] | outcome [7] | outcome [8] | outcome [9] | outcome [10]

CN(C)c1ccc(C=O)cc1
inactive: Potency [1] | Potency [2] | Potency [3] | Potency [4] | Potency [5] | outcome [6] | outcome [7] | outcome [8] | outcome [9] | outcome [10]

CC/C=C\CC1=C(C)CCC1=O
inactive: Potency [1] | Potency [2] | Potency [3] | Potency [4] | Potency [5] | outcome [6] | outcome [7] | outcome [8] | outcome [9] | outcome [10]

CC(C)OC(=O)CCCCC(=O)OC(C)C
inactive: Potency [1] | Potency [2] | Potency [3] | Potency [4] | Potency [5] | outcome [6] | outcome [7] | outcome [8] | outcome [9] | outcome [10]

NCCS
inactive: Potency [1] | Potency [2] | Potency [3] | Potency [4] | Potency [5] | outcome [6] | outcome [7] | outcome [8] | outcome [9] | outcome [10]

O=S(O)(O)=S
inactive: activity change, negative = cytotoxicity [1] 1.38% [at 8.39 µM] | activation [2] -0.0718% [at 8.39 µM] | activity change, negative = inhibition [3] 2.55% [at 8.39 µM] | activity change, negative = cytotoxicity [4] 5.98% [at 8.39 µM] | activity change, negative = cytotoxicity [5] -1.49% [at 8.39 µM] | viability change, negative = cytotoxic [6] -0.132% [at 6.97 µM] | activity change, negative = cytotoxicity [7] 1.63% [at 6.97 µM] | activation [8] 3.3% [at 6.97 µM] | activity, negative = inhibition [9] 1.85% [at 4.65 µM] | activation [10] 0.644% [at 5.23 µM]

C[C@H](CCC(=O)O)[C@H]1CC[C@H]2[C@@H]3C(=O)C[C@@H]4CC(=O)CC[C@]4(C)[C@H]3CC(=O)[C@]12C
inactive: Potency [1] | Potency [2] | Potency [3] | Potency [4] | Potency [5] | outcome [6] | outcome [7] | outcome [8] | outcome [9] | outcome [10]

NS(=O)(=O)c1cc2c(cc1Cl)CN(C1CCCCC1)C2=O
inactive: Potency [1] | Potency [2] | Potency [3] | Potency [4] | Potency [5] | outcome [6] | outcome [7] | outcome [8] | outcome [9] | outcome [10]

Cc1cccc(C)c1OCC(C)N (centres undefined)
inactive: Potency [1] | Potency [2] | Potency [3] | Potency [4] | Potency [5] | outcome [6] | outcome [7] | outcome [8] | outcome [9] | outcome [10]

COCCc1ccc(OCC2CO2)cc1 (centres undefined)
inactive: Potency [1] | Potency [2] | Potency [3] | Potency [4] | Potency [5] | outcome [6] | outcome [7] | outcome [8] | outcome [9] | outcome [10]

OCCN(CCO)c1cccc(Cl)c1
inactive: Potency [1] | Potency [2] | Potency [3] | Potency [4] | Potency [5] | outcome [6] | outcome [7] | outcome [8] | outcome [9] | outcome [10]

From PubChem BioAssay (Tox21)
